As usually defined, the inhibition is the relative decrease from the control value, in per cent.

Each structure is given as a SMILES string. Activity calls are given as the source filed them.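 Rule for the calls, unless noted: active = visually confirmed hit in the image check and inhibition above 20%; inconclusive = visually confirmed hit but inhibition not above 20%; inactive = no visual hit in the image check.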

14 compounds from PubChem BioAssay can be followed below.

The nature of assay [1]: inhibitors of TNFa-induced NFkB p65 translocation, primary screen, imaging, HUVEC, MLSMR starter and 10KST1 sets (AID 438;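 active = inhibition above 20% together with a positive visual image hit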;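 note: compound added about 3h40 before a 20 min TNFalpha stimulation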;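 for inhibition: signal is the nuclear over cytoplasmic p65 intensity ratio per well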). The settings on record: HUVEC TNFa-induced p65 nuclear translocation; cell count: measured here: nuclei count (cytotoxicity indicator), at 2.08 µM; inhibition: at 2 µM, stronger effect = higher value, 0% TNFa-plus-vehicle, 100% no-TNFa wells.
The nature of assay [2]: reduction of polyQ htt aggregates in cells – imaging, exon1htt(103Q)mCFP cells, high-content imaging, primary screen (AID 483;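 active = visual image review flags a hit and inhibition of aggregation exceeds 20%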;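 note: compound exposure lasted 3 days before fixation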;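 for nuclei count: percent of the per-plate median nuclei count of sample wells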). Particulars: exon1htt(103Q)mCFP cell line, aggregate imaging, at 2 µM; inhibition of aggregation: stronger effect = higher value; nuclei count: measured here: cell count, toxicity.
The nature of assay [3]: endothelial E-selectin expression blockers – imaging, HUVEC, immunofluorescence, MLSMR starter and 10KST1 sets, primary screen (AID 487).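 For inhibition: signal is fraction of cell area covered by stained E-selectin grains.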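 For nuclei count: 100% = median nuclei count of all wells on the same plate.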 The settings on record: HUVEC TNFalpha-induced E-selectin immunofluorescence imaging, at 2 µM; inhibition: stronger effect = higher value; nuclei count: measured here: cell number, toxicity.
Assay [4] addresses Voltage-gated potassium channel subunit beta-2 (Rattus norvegicus) (UniProt P62483). Nature of the assay: inhibitors of rat Kvbeta2 reductase activity – biochemical, NADPH fluorescence, primary screen (AID 622;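 active = fluorescence slope higher than the sample average by over 3 SD, cut at about -0.22 in these data, passing the limit was not always enough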;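 note: slope of raw intensity against log time taken from 70 to 1610 s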). Particulars: recombinant KvBeta, 4-cyanobenzaldehyde reduction, at 10 µM, stronger effect = higher value.
The target is the same in assay [5]. The assay is described as follows: enhancers of rat Kvbeta2 NADPH turnover – biochemical, NADPH fluorescence, primary screen (AID 623;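 active = NADPH fluorescence slope more negative than the mean of all samples by about 3 SD, 99.7% confidence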;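 note: fluorescence intensity change per second fitted from 20 to 320 s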). The settings on record: Recombinant KvBeta, NADPH fluorescence decrease slope, 10 min; at 10 µM; stronger effect = lower value.
For assay [6], the target named is Alpha-2C adrenergic receptor (Homo sapiens) (UniProt P18825). Nature of the assay: compounds altering alpha2C-coupled GIRK flux – cell-based, HEK293 alpha2C/GIRK1/2, thallium flux, primary screen (AID 624;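 active = fluorescence slope after compound addition differing from the mean of all screened samples at 99.7% confidence, in either direction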;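 note: slope of fluorescence ratio to pre-addition baseline per second over 15 to 24 s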). Particulars: thallium flux BTC fluorescence, at 10 µM, actives lie on both sides.
The nature of assay [7]: blockers of RIG-like receptor reporter activation – cell-based, Sendai virus stimulus, luciferase, 10K MLSCN set, TLR/RLR signaling modifier project, primary screen (AID 602276;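 active = inhibition at or above 50% at 10 µM; inactive = inhibition below 50%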;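 note: firefly luciferase from ISG56 promoter only with Renilla not read in this screen; 0% = Sendai virus plus DMSO and 100% = medium plus DMSO without virus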). The settings on record: HEK293 RL24 IRF3 luciferase reporter, at 10 µM, stronger effect = higher value.
Assay [8] in a line: TLR3 IRF3 reporter activation blockers – cell-based, poly I:C stimulus, luciferase, 10K MLSCN set, primary screen (AID 602277;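 active = inhibition of the reporter signal at or above 50%; inactive = inhibition below 50%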). The settings on record: HEK293-TLR3 RL24 IRF3 luciferase reporter, at 10 µM, stronger effect = higher value. Background: A reporter such as luciferase makes a cellular process visible.

Sequence of Alpha-2C adrenergic receptor (Homo sapiens) (P18825 whole entry, looked up): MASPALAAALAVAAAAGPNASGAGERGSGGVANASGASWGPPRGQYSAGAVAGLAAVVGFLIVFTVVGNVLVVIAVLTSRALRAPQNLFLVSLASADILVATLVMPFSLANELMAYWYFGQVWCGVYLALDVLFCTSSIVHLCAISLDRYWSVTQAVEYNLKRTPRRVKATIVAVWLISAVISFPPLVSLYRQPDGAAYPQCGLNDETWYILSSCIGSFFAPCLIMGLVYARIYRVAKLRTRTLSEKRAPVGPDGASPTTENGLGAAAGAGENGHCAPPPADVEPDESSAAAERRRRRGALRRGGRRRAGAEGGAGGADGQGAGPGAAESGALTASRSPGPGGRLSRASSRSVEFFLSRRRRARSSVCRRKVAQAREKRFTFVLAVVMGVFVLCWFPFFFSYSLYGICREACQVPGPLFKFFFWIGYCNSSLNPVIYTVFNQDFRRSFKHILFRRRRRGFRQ
Sequence of Voltage-gated potassium channel subunit beta-2 (Rattus norvegicus) (P62483 whole entry, looked up): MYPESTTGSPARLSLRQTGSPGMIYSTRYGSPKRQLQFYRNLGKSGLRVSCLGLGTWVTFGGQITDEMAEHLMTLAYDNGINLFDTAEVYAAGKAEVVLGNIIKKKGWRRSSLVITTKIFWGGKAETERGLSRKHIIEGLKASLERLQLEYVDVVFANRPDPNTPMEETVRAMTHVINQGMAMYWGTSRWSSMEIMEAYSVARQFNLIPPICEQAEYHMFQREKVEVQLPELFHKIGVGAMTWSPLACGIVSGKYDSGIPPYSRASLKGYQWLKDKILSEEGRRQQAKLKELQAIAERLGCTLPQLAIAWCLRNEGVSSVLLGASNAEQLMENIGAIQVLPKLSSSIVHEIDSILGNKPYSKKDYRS

Take `O=S(=O)(NCC1CCCO1)c1ccc2c(c1)OCCO2` (centres undefined): the cell count in assay [1] came to 311. Also, the inhibition is -5.5% (inactive) in assay [1], -67.1% (inactive) in assay [3], 6.84% (inactive) in assay [7] and 7.25% (inactive) in assay [8]. The inhibition of aggregation in assay [2] was -1% (inactive). In addition, the figures for the nuclei count in assay [2] and in assay [3] were 122% and 120%, respectively. Further, in assay [4], the fluorescence slope is -0.469 (inactive). Besides, the NADPH fluorescence slope in assay [5] was -9.9e-06 (inactive). The slope in assay [6] is 0.00518 (inactive).

Turning to `COc1ccc(N2CCN(Cc3cc(=O)oc4cc(C)c(Cl)c(C)c34)CC2)cc1`, the cell count in assay [1] was 604. The inhibition in assay [1] was 0.3% (inactive); in assay [3], 19% (inactive); in assay [7], 17.9% (inactive); in assay [8], 12% (inactive). Besides, the inhibition of aggregation in assay [2] is 8.9% (inactive). The nuclei count came to 104% in assay [2] and 93.1% in assay [3]. For the same compound, the fluorescence slope in assay [4] was -0.388 (inactive). In addition, the NADPH fluorescence slope in assay [5] was 1.5e-05 (inactive). For the same compound, in assay [6], the slope was 0.00505 (inactive).

`COC(=O)c1ccc2c(c1)C(=O)N(C1CCCCC1)C2=O`: the cell count in assay [1] is 338. The inhibition is 2.1% (inactive) in assay [1], -9.6% (inactive) in assay [3], 14.7% (inactive) in assay [7] and 13.8% (inactive) in assay [8]. In assay [2], the inhibition of aggregation is -2.4% (inactive). The nuclei count amounted to 107% in assay [2] and 96.9% in assay [3]. In assay [4], the fluorescence slope was -0.443 (inactive). Besides, the NADPH fluorescence slope in assay [5] was -3.4e-05 (inactive). In addition, the slope in assay [6] is 0.00524 (inactive).

Consider `O=c1c2[nH]c3ccccc3c2ncn1CCCn1ccnc1`, for which the cell count in assay [1] is 717. Also, the inhibition in assay [1] was -0.2% (inactive); in assay [3], -21.4% (inactive); in assay [7], 26.3% (inactive); in assay [8], 50.7% (active). In addition, in assay [2], the inhibition of aggregation was -4.9% (inactive). For the same compound, the nuclei count in assay [2] is 99.9%; in assay [3] it was 111%. The fluorescence slope in assay [4] was -0.42 (inactive). Moreover, the NADPH fluorescence slope in assay [5] was 3.1e-06 (inactive). Further, in assay [6], the slope was 0.00409 (inactive).

Take `O=C(CSc1nc2ccccc2s1)N1CCOCC1`: the cell count in assay [1] amounted to 330. Moreover, the inhibition in assay [1] is 0.5% (inactive); in assay [3], -38.9% (inactive); in assay [7], -27.4% (inactive); in assay [8], -58.1% (inactive). In assay [2], the inhibition of aggregation is -12.6% (inactive). Besides, the nuclei count in assay [2] was determined as 105%; in assay [3], 118%. Further, the fluorescence slope in assay [4] was -0.525 (inactive). Moreover, in assay [5], the NADPH fluorescence slope was -1.9e-05 (inactive). Also, the slope in assay [6] was 0.00424 (inactive).

With `CC(C)OC(=O)CSc1nnc(-c2ccc(C(C)(C)C)cc2)n1N`, the cell count in assay [1] was 396. Also, the inhibition in assay [1] was -2.3% (inactive); in assay [3], -158% (inactive); in assay [7], 1.32% (inactive); in assay [8], 14% (inactive). For the same compound, in assay [2], the inhibition of aggregation is 4.2% (inactive). Besides, the nuclei count in assay [2] was determined as 80.6%; in assay [3], 210%. The fluorescence slope in assay [4] is -0.469 (inactive). The NADPH fluorescence slope in assay [5] was -3.9e-05 (inactive). The slope in assay [6] was 0.00343 (inactive).

With `COc1ccc(S(=O)(=O)N(CC(=O)N2CCN(c3ccccc3OC)CC2)c2ccccc2)cc1`, the cell count in assay [1] came out at 291. For the same compound, the inhibition in assay [1] is 5.2% (inactive); in assay [3], 20% (inactive); in assay [7], 8.76% (inactive); in assay [8], 13.4% (inactive). In addition, the inhibition of aggregation in assay [2] is -12.6% (inactive). The figures for the nuclei count in assay [2] and in assay [3] were 104% and 111%, respectively. Further, the fluorescence slope in assay [4] was -0.474 (inactive). Moreover, the NADPH fluorescence slope in assay [5] was -4.9e-05 (inactive). Besides, the slope in assay [6] was 0.00648 (inactive).

With `CC(=O)OC1c2ccccc2C(=O)N1Cc1ccccc1Cl` (centres undefined), in assay [1], the cell count came out at 468. Also, the inhibition was -2.8% (inactive) in assay [1], -13.3% (inactive) in assay [3], 4.84% (inactive) in assay [7] and 27.6% (inactive) in assay [8]. Besides, in assay [2], the inhibition of aggregation was 34% (inactive). The values for the nuclei count in assay [2] and in assay [3] were 61% and 106%, respectively. The fluorescence slope in assay [4] was -0.552 (inactive). Besides, in assay [5], the NADPH fluorescence slope was -4.6e-05 (inactive). For the same compound, in assay [6], the slope is 0.00651 (inactive).

With `COc1ccc2cc(C(=O)NCc3ccco3)c(=Nc3ccc(C(=O)O)cc3)oc2c1`, the cell count in assay [1] was found to be 507. The inhibition in assay [1] is -12.8% (inactive); in assay [3], -56.7% (inactive); in assay [7], 16.4% (inactive); in assay [8], 3.42% (inactive). The inhibition of aggregation in assay [2] was 19% (inactive). For the same compound, the nuclei count in assay [2] turned out to be 96.3%; in assay [3], 120%. The fluorescence slope in assay [4] is -0.372 (inactive). Moreover, the NADPH fluorescence slope in assay [5] is -5.2e-05 (inactive). The slope in assay [6] is 0.00401 (inactive).

Regarding `O=C(CN1c2cccc3cccc(c23)S1(=O)=O)N1CCOCC1`, the cell count in assay [1] turned out to be 253. Besides, the inhibition is -5.5% (inactive) in assay [1], -59.8% (inactive) in assay [3], 17% (inactive) in assay [7] and 13.6% (inactive) in assay [8]. Also, in assay [2], the inhibition of aggregation is 16% (inactive). For the same compound, the nuclei count in assay [2] is 83%; in assay [3] it was 101%. In assay [4], the fluorescence slope was -0.189 (inactive). Besides, in assay [5], the NADPH fluorescence slope was -1.8e-05 (inactive). Besides, the slope in assay [6] was 0.00514 (inactive).

In the case of `O=C1CCCC2=C1C(c1cccs1)n1nc(SCc3ccccc3F)nc1N2` (centres undefined), the cell count in assay [1] was 694. The inhibition in assay [1] was 8.6% (inactive); in assay [3] it was -30.7% (inactive); in assay [7], -24.2% (inactive); in assay [8], -0.597% (inactive). The inhibition of aggregation in assay [2] was 16.5% (inactive). The values for the nuclei count in assay [2] and in assay [3] were 109% and 79.7%, respectively. Further, the fluorescence slope in assay [4] is -0.505 (inactive). In addition, the NADPH fluorescence slope in assay [5] was 3.2e-05 (inactive). Also, the slope in assay [6] is 0.00593 (inactive).

For the compound `COc1ccc(-n2c(SCC(=O)N3CCCCC3C)nnc2-c2cccnc2)cc1` (centres undefined), the cell count in assay [1] was 584. Further, the inhibition in assay [1] was -12.2% (inactive); in assay [3] it was -23.2% (inactive); in assay [7] it was 6.12% (inactive); in assay [8], 9.8% (inactive). In assay [2], the inhibition of aggregation was 24.3% (inactive). The values for the nuclei count in assay [2] and in assay [3] were 93.6% and 103%, respectively. Also, the fluorescence slope in assay [4] is -0.337 (inactive). Further, the NADPH fluorescence slope in assay [5] was -5.2e-05 (inactive). The slope in assay [6] was 0.00523 (inactive).

Turning to `O=c1[nH]c2ccc(Br)cc2c(-c2ccccc2)c1N1CCOCC1`, the cell count in assay [1] turned out to be 728. In addition, the inhibition was -8% (inactive) in assay [1], -12% (inactive) in assay [3], -7.49% (inactive) in assay [7] and -16.4% (inactive) in assay [8]. In addition, the inhibition of aggregation in assay [2] was -1.1% (inactive). The nuclei count is 88.6% in assay [2] and 119% in assay [3]. Further, the fluorescence slope in assay [4] is -0.396 (inactive). Further, the NADPH fluorescence slope in assay [5] was 2.9e-05 (inactive). Moreover, the slope in assay [6] is 0.00458 (inactive).

Regarding `CCOc1ccc(Cc2nn[nH]n2)cc1`, the cell count in assay [1] is 663. Further, the inhibition was -3.2% (inactive) in assay [1], -38.6% (inactive) in assay [3], 9.13% (inactive) in assay [7] and 16.7% (inactive) in assay [8]. Besides, the inhibition of aggregation in assay [2] was 10.3% (inactive). The figures for the nuclei count in assay [2] and in assay [3] were 90.5% and 141%, respectively. In addition, the fluorescence slope in assay [4] is -0.47 (inactive). In addition, the NADPH fluorescence slope in assay [5] was -0.000245 (inactive). Moreover, in assay [6], the slope was 0.00563 (inactive).
